# Read-outs that look alike come from different tables or passages of the source.
# Columns and labels:
# Conditions in all cases: n = 1
# PKN1 = test system: PKN1
# PKN2 = test system: PKN2
# PLK1 = test system: PLK1
# PLK2 = test system: PLK2
# PLK3 = test system: PLK3
# PLK4 = test system: PLK4
# PRKCD = test system: PRKCD
# PRKCE = test system: PRKCE
# PRKCH = test system: PRKCH
# PRKCI = test system: PRKCI
# PRKCQ = test system: PRKCQ
# PRKD1 = test system: PRKD1
# PRKD2 = test system: PRKD2
# PRKD3 = test system: PRKD3
# PRKG1 = test system: PRKG1
# PRKG2 = test system: PRKG2
# PRKR = test system: T1, PRKR
# T1 construct: gene EIF2AK2
# PRKX = test system: PRKX
# PRP4 = test system: PRP4
# PYK2 = test system: T2, PYK2
# T2 construct: gene PTK2B
# [1] = concentration: 1 μM, replicates: in singlicate
# 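Also: KINOMEscan kinase panel screen.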
smiles,measurement,setting,value
Cn1ccc2ncnc(Oc3ccc(NC(=O)Nc4ccccc4)cc3)c21,%Inh,PKN1; [1],2%
same,%Inh,PKN2; [1],0%
same,%Inh,PLK1; [1],0%
same,%Inh,PLK2; [1],0%
same,%Inh,PLK3; [1],0%
same,%Inh,PLK4; [1],11%
same,%Inh,PRKCD; [1],7%
same,%Inh,PRKCE; [1],4%
same,%Inh,PRKCH; [1],0%
same,%Inh,PRKCI; [1],11%
same,%Inh,PRKCQ; [1],13%
same,%Inh,PRKD1; [1],0%
same,%Inh,PRKD2; [1],2%
same,%Inh,PRKD3; [1],0%
same,%Inh,PRKG1; [1],7%
same,%Inh,PRKG2; [1],31%
same,%Inh,PRKR; [1],0%
same,%Inh,PRKX; [1],0%
same,%Inh,PRP4; [1],0%
same,%Inh,PYK2; [1],0%
Cc1ccc(NC(=O)Nc2cccc(C(F)(F)F)c2)cc1 [GSK955403],%Inh,PKN1; 1 µM,16%
same,%Inh,PKN2; 1 µM,0%
same,%Inh,PLK1; 1 µM,0%
same,%Inh,PLK2; 1 µM,0%
same,%Inh,PLK3; 1 µM,0%
same,%Inh,PLK4; 1 µM,9%
same,%Inh,PRKCD; 1 µM,8%
same,%Inh,PRKCE; 1 µM,0%
same,%Inh,PRKCH; 1 µM,0%
same,%Inh,PRKCI; 1 µM,11%
same,%Inh,PRKCQ; 1 µM,24%
same,%Inh,PRKD1; 1 µM,18%
same,%Inh,PRKD2; 1 µM,0%
same,%Inh,PRKD3; 1 µM,1%
same,%Inh,PRKG1; 1 µM,19%
same,%Inh,PRKG2; 1 µM,0%
same,%Inh,PRKR; 1 µM,13%
same,%Inh,PRKX; 1 µM,1%
same,%Inh,PRP4; 1 µM,10%
same,%Inh,PYK2; 1 µM,0%
COc1cccc(-c2cc(-c3c[nH]nc3-c3ccccn3)ccn2)c1 [GW680338],%Inh,PKN1; [1],0%
same,%Inh,PKN2; [1],7%
same,%Inh,PLK1; [1],13%
same,%Inh,PLK2; [1],0%
same,%Inh,PLK3; [1],7%
same,%Inh,PLK4; [1],0%
same,%Inh,PRKCD; [1],12%
same,%Inh,PRKCE; [1],13%
same,%Inh,PRKCH; [1],1%
same,%Inh,PRKCI; [1],0%
same,%Inh,PRKCQ; [1],2%
same,%Inh,PRKD1; [1],62%
same,%Inh,PRKD2; [1],47%
same,%Inh,PRKD3; [1],34%
same,%Inh,PRKG1; [1],6%
same,%Inh,PRKG2; [1],0%
same,%Inh,PRKR; [1],0%
same,%Inh,PRKX; [1],0%
same,%Inh,PRP4; [1],26%
same,%Inh,PYK2; [1],0%
Cc1cc(NCC(c2ccccc2)c2ccccc2)nc(NCc2ccc(C(F)(F)F)cc2)n1 [GW497681],%Inh,PKN1; [1],0%
same,%Inh,PKN2; [1],0%
same,%Inh,PLK1; [1],0%
same,%Inh,PLK2; [1],0%
same,%Inh,PLK3; [1],0%
same,%Inh,PLK4; [1],3%
same,%Inh,PRKCD; [1],0%
same,%Inh,PRKCE; [1],0%
same,%Inh,PRKCH; [1],0%
same,%Inh,PRKCI; [1],2%
same,%Inh,PRKCQ; [1],0%
same,%Inh,PRKD1; [1],0%
same,%Inh,PRKD2; [1],6%
same,%Inh,PRKD3; [1],0%
same,%Inh,PRKG1; [1],0%
same,%Inh,PRKG2; [1],0%
same,%Inh,PRKR; [1],0%
same,%Inh,PRKX; [1],6%
same,%Inh,PRP4; [1],29%
same,%Inh,PYK2; [1],6%
O=C(O)COc1ncnc2cc(-c3ccc4[nH]ncc4c3)sc12,%Inh,PKN1; [1],30%
same,%Inh,PKN2; [1],19%
same,%Inh,PLK1; [1],2%
same,%Inh,PLK2; [1],18%
same,%Inh,PLK3; [1],12%
same,%Inh,PLK4; [1],15%
same,%Inh,PRKCD; [1],19%
same,%Inh,PRKCE; [1],10%
same,%Inh,PRKCH; [1],0%
same,%Inh,PRKCI; [1],3%
same,%Inh,PRKCQ; [1],41%
same,%Inh,PRKD1; [1],0%
same,%Inh,PRKD2; [1],0%
same,%Inh,PRKD3; [1],25%
same,%Inh,PRKG1; [1],17%
same,%Inh,PRKG2; [1],0%
same,%Inh,PRKR; [1],0%
same,%Inh,PRKX; [1],41%
same,%Inh,PRP4; [1],0%
same,%Inh,PYK2; [1],0%
Cl.O=C(Nc1cccc(-c2nn3ncccc3c2-c2ccnc(Nc3cccnc3)n2)c1)c1c(F)cccc1F [GSK312879],%Inh,PKN1; [1],45%
same,%Inh,PKN2; [1],0%
same,%Inh,PLK1; [1],0%
same,%Inh,PLK2; [1],0%
same,%Inh,PLK3; [1],0%
same,%Inh,PLK4; [1],0%
same,%Inh,PRKCD; [1],0%
same,%Inh,PRKCE; [1],5%
same,%Inh,PRKCH; [1],16%
same,%Inh,PRKCI; [1],0%
same,%Inh,PRKCQ; [1],25%
same,%Inh,PRKD1; [1],0%
same,%Inh,PRKD2; [1],0%
same,%Inh,PRKD3; [1],25%
same,%Inh,PRKG1; [1],16%
same,%Inh,PRKG2; [1],0%
same,%Inh,PRKR; [1],0%
same,%Inh,PRKX; [1],3%
same,%Inh,PRP4; [1],11%
same,%Inh,PYK2; [1],0%
CN(C)CCN(C)C(=O)c1cc(-c2ccncc2)c(-c2ccc(Cl)c(O)c2)o1.Cl.Cl [SB-710397],%Inh,PKN1; [1],17%
same,%Inh,PKN2; [1],0%
same,%Inh,PLK1; [1],8%
same,%Inh,PLK2; [1],0%
same,%Inh,PLK3; [1],0%
same,%Inh,PLK4; [1],0%
same,%Inh,PRKCD; [1],0%
same,%Inh,PRKCE; [1],47%
same,%Inh,PRKCH; [1],22%
same,%Inh,PRKCI; [1],33%
same,%Inh,PRKCQ; [1],3%
same,%Inh,PRKD1; [1],0%
same,%Inh,PRKD2; [1],57%
same,%Inh,PRKD3; [1],12%
same,%Inh,PRKG1; [1],0%
same,%Inh,PRKG2; [1],0%
same,%Inh,PRKR; [1],0%
same,%Inh,PRKX; [1],0%
same,%Inh,PRP4; [1],60%
same,%Inh,PYK2; [1],12%
CC(C)(C)c1ccc(C(=O)Nc2cn3cc(Cl)ccc3n2)cc1,%Inh,PKN1; [1],0%
same,%Inh,PKN2; [1],1%
same,%Inh,PLK1; [1],13%
same,%Inh,PLK2; [1],0%
same,%Inh,PLK3; [1],1%
same,%Inh,PLK4; [1],0%
same,%Inh,PRKCD; [1],4%
same,%Inh,PRKCE; [1],13%
same,%Inh,PRKCH; [1],2%
same,%Inh,PRKCI; [1],100%
same,%Inh,PRKCQ; [1],18%
same,%Inh,PRKD1; [1],0%
same,%Inh,PRKD2; [1],0%
same,%Inh,PRKD3; [1],0%
same,%Inh,PRKG1; [1],0%
same,%Inh,PRKG2; [1],0%
same,%Inh,PRKR; [1],0%
same,%Inh,PRKX; [1],0%
same,%Inh,PRP4; [1],0%
same,%Inh,PYK2; [1],96.6%
Cc1ccc(NC(=O)Nc2cc(C(C)(C)C)nn2-c2ccccc2)cc1 [GSK1014915],%Inh,PKN1; [1],53%
same,%Inh,PKN2; [1],0%
same,%Inh,PLK1; [1],0%
same,%Inh,PLK2; [1],0%
same,%Inh,PLK3; [1],0%
same,%Inh,PLK4; [1],0%
same,%Inh,PRKCD; [1],0%
same,%Inh,PRKCE; [1],0%
same,%Inh,PRKCH; [1],5%
same,%Inh,PRKCI; [1],28%
same,%Inh,PRKCQ; [1],0%
same,%Inh,PRKD1; [1],7%
same,%Inh,PRKD2; [1],0%
same,%Inh,PRKD3; [1],18%
same,%Inh,PRKG1; [1],11%
same,%Inh,PRKG2; [1],0%
same,%Inh,PRKR; [1],0%
same,%Inh,PRKX; [1],57%
same,%Inh,PRP4; [1],1%
same,%Inh,PYK2; [1],4%
Cc1cccc(-c2nc(Nc3ccncc3)c3ccccc3n2)n1 [GW855857],%Inh,PKN1; [1],0%
same,%Inh,PKN2; [1],0%
same,%Inh,PLK1; [1],6%
same,%Inh,PLK2; [1],0%
same,%Inh,PLK3; [1],0%
same,%Inh,PLK4; [1],0%
same,%Inh,PRKCD; [1],29%
same,%Inh,PRKCE; [1],0%
same,%Inh,PRKCH; [1],0%
same,%Inh,PRKCI; [1],32%
same,%Inh,PRKCQ; [1],0%
same,%Inh,PRKD1; [1],86%
same,%Inh,PRKD2; [1],99%
same,%Inh,PRKD3; [1],69%
same,%Inh,PRKG1; [1],7%
same,%Inh,PRKG2; [1],0%
same,%Inh,PRKR; [1],2%
same,%Inh,PRKX; [1],0%
same,%Inh,PRP4; [1],17%
same,%Inh,PYK2; [1],4%

# — publication PMC5540273 (PLoS ONE, 2017)
